In ChEMBL document CHEMBL4888484, “Replenishing the malaria drug discovery pipeline: Screening and hit evaluation of the MMV Hit Generation Library 1 (HGL1) against asexual blood stage Plasmodium falciparum ,using a nano luciferase reporter read-out” (2022):
The whole screen tested about 150,000 compounds, of which about 540 (0.36%) showed an effect of 50% or more. The full list was thinned out, with strong results kept by preference.

Each molecule was assayed on Plasmodium falciparum (assay: Primary screen in NF54 nanoGlo assay, in single point, at 2uM, 72h; a lower Z score goes with more inhibition). Details: timepoint 72 hour.
Type: functional, Erythrocyte

| SMILES | % Inhibition [%] | Z score |
| --- | --- | --- |
| CC(C)(C)CCCC(=O)NCCn1cnnc1C1CC1 | -7 | 1.32 |
| COc1ccc(-c2cc3nc(C)cc(N4CCN(C/C=C/c5ccccc5)CC4)n3n2)cc1OC | 51 | -9.31 |
| O=C(C1CCC1c1ccc(F)cc1)N1CCCC(c2nc3ccc(F)cc3o2)C1 (stereo not given) | -10 | 1.06 |
| COCCNC(=O)CCc1cn(-c2ccccc2)nc1-c1ccc2c(c1)OCO2 | -10 | 1.35 |
| Cc1cc(CN(C)C(=O)[C@H]2CC(=O)N(c3ccccc3)C2)no1 | -3 | 0.62 |
| COc1ccc(NC(=O)[C@H](NC(=O)Cc2c[nH]c3ccccc23)c2ccc(C)cc2)cc1 | -9 | 1.46 |
| CC(=O)c1ccc(S(=O)(=O)NC2(C(F)(F)F)CCOCC2)cc1 | -12 | 1.89 |
| COC[C@](C)(CCO)NC(=O)Nc1cc(F)cc(Br)c1 | -13 | 1.11 |
| Nc1nc(C2CC(N)C2)cc(N2CCC(Oc3ccccc3Cl)CC2)n1 (stereo not given) | 50 | -7.79 |
| CCOc1ccc2ccccc2c1C(=O)Nc1cc(C)nn1-c1nc2c(c(=O)[nH]1)CCC2 | 92 | -17 |
| CN(C[C@@H]1CCCN2CCCC[C@H]12)C(=O)Cc1c[nH]c2ccccc12 | -1 | 0.06 |
| O=C(NCc1n[nH]c(=O)[nH]1)c1ccc(Br)c(F)c1 | -6 | 0.79 |
| COc1cccc(NC(=O)Cc2c(C)nn(-c3nc(-c4ccc(C)cc4)cs3)c2C)c1 | -13 | 1.45 |
| CC(=O)Nc1ccc(S(=O)(=O)NC2(c3nc(C)no3)CCCCC2)cc1 | -3 | 0.55 |
| COc1ccc(N2C(=O)c3ccccc3[C@@H]2c2cn(C)c3ccccc23)cc1 | 7 | -0.85 |
| Cc1ccccc1CC(=O)N[C@H]1CCCCNC1=O | 0 | 0.03 |
| CN(Cc1ccc2cc(O)ccc2c1)C[C@H]1CCCCO1 | 8 | -0.87 |
| O=C(N[C@@H]1c2ccccc2OC[C@@H]1CO)[C@H](O)c1ccccc1 | -2 | 0.41 |
| COC(=O)Nc1nc(-c2ccccc2)c(-c2nc3ccccc3c(=O)n2-c2ccc(OC)cc2)s1 | 51 | -6.56 |
| COc1nc(NC[C@H]2CCCN2C(C)C)ncc1F | 64 | -12.06 |
| C[C@@H](C1CC1)N(C1CC1)S(=O)(=O)c1ccc(F)cc1F | 84 | -10.78 |
| O=C(Nc1[nH]c(=O)ncc1F)c1coc(-c2ccccc2)n1 | 80 | -14.59 |
| CC1=C(C(=O)Nc2ccccc2)[C@H](c2ccc(Cl)cc2)c2c(n(C)c(=O)n(C)c2=O)N1 | -3 | 0.36 |
| CCOC(=O)c1cn(CC)c2cc(NC3CCCCC3)c(F)cc2c1=O | 67 | -12.03 |
| Cc1cc(F)cc(NC(=O)N2CCCN(C(=O)C(F)(F)F)CC2)c1 | -11 | 1.45 |

| SMILES | % Inhibition [%] | Z score |
| --- | --- | --- |
| COCC(=O)Nc1cc(C2CC2)nn1-c1nc(C)cc(=O)[nH]1 | 4 | -0.78 |
| CN(CC(=O)Nc1cccc(F)c1)C(=O)C[C@@H]1C=CCC1 | 12 | -1.67 |
| CNC(=O)[C@@H]1C[C@H](Oc2ccccc2)CN1S(C)(=O)=O | -12 | 1.64 |
| CCn1cc(CN2CC[C@H]3C(=O)NCCCCCCN(Cc4ccncc4)[C@@H]3C2)c(C)n1 | 2 | -0.2 |
| C[C@H](NC(=O)c1ccccc1)C(=O)NCC1(N2CCOCC2)CCCCC1 | -4 | 0.39 |
| Cc1cc(OC[C@@H](O)CNC(C)C)cc(C)c1Cl | -7 | 1.4 |
| COc1ccc(Br)cc1NC(=O)N(C)CCCn1ccnc1 | 8 | -0.86 |
| COc1ccc(C2CN(Cc3ccccn3)CC2CN(Cc2ccc(F)cc2)C(C)=O)cc1 (stereo not given) | 15 | -1.72 |
| C[C@@H](C(=O)OCc1cccc2cccnc12)N1CCOCC1 | -4 | 0.63 |
| CN(C)Cc1ccc(O)c(CCc2ccccc2)n1 | 64 | -4.36 |
| CC(C(=O)Nc1nccs1)N1CCCC(c2ccn[nH]2)C1 (stereo not given) | 50 | -9.08 |
| CC1CCCN(C(C)CNC(=O)CCNC(=O)C2CC2C)C1 (stereo not given) | -5 | 0.79 |
| Cn1nccc1[C@@H](O)CNC(=O)C1(c2cccnc2)CC2(CCC2)C1 | -8 | 1.59 |
| O=C(C[n+]1nc(-c2n[n+](CC(=O)c3ccccc3)c3n2CCCCC3)n2c1CCCCC2)c1ccccc1 | 6 | -1.08 |
| O=C(CN1C(=O)c2ccccc2C1=O)NC1CCN(Cc2ccccc2)CC1 | 4 | -0.5 |
| NC(=O)c1ccc(NCCOc2cccc(Cl)c2Cl)nn1 | -9 | 1.2 |
| CCCCN(CCCNC(=O)[C@H]1CCCN(c2ncnc3onc(C)c23)C1)Cc1ccccc1 | 5 | -0.69 |
| Cc1nc(NC(=O)NCCn2ncnn2)sc1C | 31 | -4.22 |
| CCc1nc(C)cc(N(C)CCn2nc(C)cc2C)n1 | -18 | 1.72 |
| CCCCN(C1CCCCCC1)S(=O)(=O)N1CCC[C@@H]1COC | 3 | -0.54 |
| CN(Cc1cc2cc(F)ccc2[nH]1)Cc1ccnn1C | -9 | 1.38 |
| CN1CCC(N2CCN(Cc3ccc4cc(O)ccc4c3)CC2)CC1 | 90 | -8.27 |
| O=c1[nH]nc(Cn2ccnc2)n1Cc1ccc(Cl)cc1Cl | 0 | -0.08 |
| Cc1cnc([C@H](C)N2CCC(S(=O)(=O)N3CCCC3)CC2)o1 | -14 | 2.67 |
| O=S(=O)(c1cccs1)N1CC[C@H](n2ccnn2)C1 | -9 | 1.54 |
